Compounds with a hit are over-represented: about 2.3% of the library has one in this group of screens.
Abeta yeast res – qHTS for compounds that reverse cellular toxicity of Amyloid beta (A-beta) peptide in yeast: Primary Screen. yeast expressing A-beta42, growth rescue, OD600, 48 h; response scale: 0% DMSO, 100% iron-clioquinol control. Potency, µM (series often up to 46.1 µM), most hits filed as activators. hit rate 0.063% among 410,000; also: nearly all actives have a fitted effect of over 55% in size
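Growth rescue measured by 600 nm absorbance after 48 h yeast culture at 30 C with compound. Values normalized between DMSO and an equimolar ferric chloride plus clioquinol control.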
aSyn yeast inh – qHTS of alpha-syn Inhibitors; Yeast expressing alpha-synuclein, growth rescue, BacTiter-Glo, 24 h; hit rate 0.14% among 370,000; Potency, µM (top dose mostly 46.1 µM), hits mostly activators; also: nearly all actives have a fitted effect of over 65% in size
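Rescue of yeast growth: cells expressing toxic alpha-synuclein, induced in galactose at OD600 0.02, incubated with compound 24 h at 30 C. ATP luminescence quantified growth; inhibitors of toxicity appear as activators.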
FUS suppressor – qHTS for Suppressors of FUS Proteinopathy: Primary screen using FUS-linked yeast assay; hit rate 0.24% among 390,000; Potency, µM (titrated, usually from 76.6 µM), actives largely listed as activators; S. cerevisiae FUS-expressing, growth rescue, OD600, 24 h; also: nearly all actives have a fitted effect of over 55% in size
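Cultures pregrown in 2.5% raffinose medium are shifted to minimal medium containing 2% galactose to express toxic FUS. Compounds are tested at several concentrations. After 24hr at 30C, growth is quantified at 600 nm absorbance.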
TDP43 rescue – qHTS of TDP-43 Inhibitors | AID 652104, 2013 | Potency, µM (titrated, usually from 46.1 µM), actives largely listed as activators | TDP-43 expressing yeast growth rescue, BacTiter-Glo, 24 h | hit rate 1.8% among 410,000; also: nearly all actives have a fitted effect of over 50% in size
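In this qHTS, compounds that restore growth of yeast expressing TDP-43 appear as activators. Cells (OD600=0.02, galactose medium, raffinose-pregrown) are incubated with compound 24 hr at 30 deg C and growth is quantified by BacTiter-Glo.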
pAkt inh – HTS Assay for Inhibitors of Akt Phophorylation: Primary Screen; Neuro2A IGF-stimulated pAkt S473 HTRF, 20 min; active compounds read low; activity change, % for hits at 50 µM; hit rate 0.32% among 360,000; AID 651550, 2012; in the data active = activity change below about -80%; inconclusive = mostly about -51% to -80%
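Neuro2A cells in DMEM with 0.5% FBS, overnight at 37 deg C, given compound at single 50 µM final, then IGF (6 nM final) for 20 min at 37 deg C. Lysed; phospho-Akt Ser473 by HTRF after 24 h, 665/615 ratio.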
Hits are given with their value. Unless noted, calls follow the shape of the dose curve; as a rule, active = well fitted curve in the direction sought with a large enough effect; inconclusive = small, poorly fitted or top-dose-only effect, or another doubt; inactive = no such curve, though single readings can be large; an effect the other way counts as inactive or inconclusive.

COc1ccc(CCNC(=O)c2c(C)nn(-c3ccc(F)cc3)c2-n2cccc2)c(OC)c1OC was read as Abeta yeast res inactive, aSyn yeast inh inactive, FUS suppressor inactive and TDP43 rescue inconclusive.
Cc1cccc(C)c1OCC(=O)Nc1cccc(NC(=O)c2ccco2)c1 was read as Abeta yeast res inactive, aSyn yeast inh inactive, FUS suppressor inactive, TDP43 rescue 25µM and pAkt inh inactive.
For CCN(CC)CCNC(=O)c1sc2nc(C)cc(C)c2c1-n1cccc1 the results were Abeta yeast res inactive, FUS suppressor inactive and TDP43 rescue inactive.
COc1cc(OC)cc(C(=O)NC(=S)NNC(=O)c2cnccn2)c1 was read as Abeta yeast res inactive, aSyn yeast inh 3.55µM, FUS suppressor inactive, TDP43 rescue inconclusive and pAkt inh inactive.
O/N=C\c1ccc(-c2ccccc2)o1 was read as Abeta yeast res inactive, aSyn yeast inh inactive, TDP43 rescue 8.9µM and pAkt inh inactive.
For Cn1nnnc1N=N/C(=N/Nc1ccccc1)c1ccccc1 the results were Abeta yeast res inconclusive, aSyn yeast inh 3.2µM, FUS suppressor inactive, TDP43 rescue inconclusive and pAkt inh inactive.
NNc1ccc(Cc2ccc(Cl)cc2Cl)nn1 was read as Abeta yeast res inactive, aSyn yeast inh inactive, FUS suppressor inactive, TDP43 rescue inactive and pAkt inh inactive.
Screening COCc1cc(Sc2ccc(Br)cc2)nc(-c2ccccc2)n1 returned Abeta yeast res inactive, aSyn yeast inh inactive, FUS suppressor inactive, TDP43 rescue inactive and pAkt inh inactive.
`CC1CCCN(C(=O)CSCC(=O)Nc2nc(-c3cccs3)cs2)C1` (configuration not stated) gave Abeta yeast res inactive, aSyn yeast inh inactive, FUS suppressor inactive, TDP43 rescue inactive and pAkt inh inactive.
`COc1ccc(C(O)c2nc(-c3cccc(F)c3)cs2)cc1` (configuration not stated) gave Abeta yeast res inactive, aSyn yeast inh inconclusive, FUS suppressor inactive, TDP43 rescue 14µM and pAkt inh inactive.
`CS(=O)(=O)N(CCc1ccccc1)CC(=O)Nc1ccc2c(c1)OCO2` gave Abeta yeast res inactive, aSyn yeast inh inactive, FUS suppressor inactive, TDP43 rescue inactive and pAkt inh -105%.
Screening Cc1c(Cl)cccc1NC(=O)c1ccc2nc(C(C)C)oc2c1 returned Abeta yeast res inactive, FUS suppressor inactive and TDP43 rescue inactive.
O=C(COc1ccccc1)N(Cc1cccnc1)c1nc2ccc(Cl)cc2s1 was read as Abeta yeast res inactive, FUS suppressor inactive and TDP43 rescue 15.8µM.
CCOC(=O)c1sc(NC(=O)c2c(-c3ccccc3)c(-c3ccccc3)nn(C)c2=O)nc1C was read as Abeta yeast res inactive, FUS suppressor inconclusive and TDP43 rescue 15.8µM.
`O=C(NNC(=O)c1csc(-c2cccs2)n1)c1ccc(Cl)cc1` gave Abeta yeast res inactive, aSyn yeast inh inactive, FUS suppressor inactive, TDP43 rescue 22µM and pAkt inh inactive.
`CCOc1ccc(C(=O)Nc2ccc3c(c2)OCCO3)cc1Br` gave Abeta yeast res inactive, FUS suppressor inactive and TDP43 rescue 18µM.
`CCOc1ccc(CN(C(=O)c2cc(=O)c3cc(Cl)ccc3o2)C2CCS(=O)(=O)C2)cc1` (configuration not stated) gave Abeta yeast res inactive, FUS suppressor 32µM and TDP43 rescue inactive.
`NC(=S)N/N=C/c1ccc(-c2ccc(Cl)c(Cl)c2)o1` gave Abeta yeast res inactive, aSyn yeast inh inactive, FUS suppressor inactive, TDP43 rescue 20µM and pAkt inh inactive.
O=[N+]([O-])c1cccc(-c2c(-c3ccccc3)ncc3cc(F)ccc23)c1 was read as Abeta yeast res inactive, aSyn yeast inh inactive, FUS suppressor inactive, TDP43 rescue 28µM and pAkt inh inactive.
For COc1ccc(NC2c3ncccc3C(=O)N2Cc2ccccc2)c(OC)c1 (configuration not stated) the results were Abeta yeast res inactive, aSyn yeast inh inactive, FUS suppressor inconclusive, TDP43 rescue inactive and pAkt inh inactive.
Screening O=C(NNc1nc2ccc(Cl)cc2s1)c1cc(-c2cccs2)nc2ccccc12 returned Abeta yeast res inconclusive, aSyn yeast inh inconclusive, FUS suppressor inactive, TDP43 rescue 4.47µM and pAkt inh inactive.
For Cc1ccc(C)c(CN2C(=O)c3ccccc3S(=O)c3ccc(C(=O)N4CCN(c5cccc(Cl)c5)CC4)cc32)c1 (configuration not stated) the results were Abeta yeast res inactive, FUS suppressor 10µM and TDP43 rescue inactive.
`COc1ccc(CNC(=O)Cn2ccc3cc(S(=O)(=O)N4CCCCC4)ccc32)cc1OC` gave Abeta yeast res inactive, FUS suppressor inactive and TDP43 rescue inactive.
`CCCCNc1c(-c2ccc(OC)c(Sc3ccc(OC)cc3)c2)nc2ccccn12` gave Abeta yeast res inactive, aSyn yeast inh inactive, FUS suppressor inconclusive, TDP43 rescue inactive and pAkt inh inactive.
Screening CC1(C)CC(NCc2ccccc2)=CC(=S)N1 returned Abeta yeast res inactive, aSyn yeast inh inactive, FUS suppressor inactive, TDP43 rescue inactive and pAkt inh inactive.
Screening CCc1ccccc1NC(=O)CSc1nnc(COc2ccccc2Cl)o1 returned Abeta yeast res inactive, FUS suppressor inactive and TDP43 rescue 16µM.
`Cc1ccc(N2C(=O)[C@@H]3[C@H](C2=O)[C@H]2C=C(C(=O)c4ccccc4)C=CN2[C@@H]3C(=O)c2ccc(Cl)cc2)cc1` gave Abeta yeast res inactive, aSyn yeast inh inactive, FUS suppressor 28µM, TDP43 rescue inactive and pAkt inh inactive.
Screening COC(=O)c1ccc(COc2ccc(C(=O)c3ccccc3)cc2)o1 returned Abeta yeast res inactive, aSyn yeast inh inactive, FUS suppressor inactive, TDP43 rescue 11µM and pAkt inh inactive.
Screening Cc1ccc(N=Nc2ccc(O)c(/C=N\NC(=O)c3ccc(N)cc3)c2)cc1C returned Abeta yeast res inactive, aSyn yeast inh inactive, FUS suppressor 1.1µM, TDP43 rescue inactive and pAkt inh inactive.
For Cc1c(C(=O)n2cnc3ccccc32)cccc1[N+](=O)[O-] the results were Abeta yeast res inactive, aSyn yeast inh inactive, FUS suppressor inactive, TDP43 rescue inconclusive and pAkt inh inactive.
Screening COc1cc(/C=N/NC(=S)NC2CC3C=CC2C3)cc(OC)c1OC (configuration not stated) returned Abeta yeast res inconclusive, aSyn yeast inh inactive, FUS suppressor inactive, TDP43 rescue inactive and pAkt inh inactive.
Screening Cc1ccc(CN2C(=O)C(=O)c3cc(Br)cc(C)c32)cc1 returned Abeta yeast res inactive, FUS suppressor inactive and TDP43 rescue inconclusive.
Screening COC(=O)c1ccc(CSc2nnc(CS(=O)Cc3ccc(Br)cc3)n2-c2ccccc2)cc1 (configuration not stated) returned Abeta yeast res inactive, aSyn yeast inh inactive, TDP43 rescue 25µM and pAkt inh inactive.

Screening results as filed in PubChem BioAssay.
